From PubChem BioAssay (NCI)
Values joined by “and” are separate entries in the source; they are usually repeats but may differ in a detail not shown here. Equal values may be shown once. Compounds without any hit were thinned out: in the full panel of roughly 83,000, 20% have a hit.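 Step 1: grow cells in 96-well plates. Step 2: add test compound at a single concentration. Step 3: incubate 48 h. Step 4: record percent growth.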 Active and inactive are the calls of the source. Rule for the calls: active = growth percent below 10; inactive = the rest.

Columns and labels:
Assay in all cases: NCI-60 one-dose screen, 48 h (100 = growth as untreated, 0 = no growth, -100 = all killed)
Settings in all cases: 10 µM unless noted
HCT-15 colon = system: HCT-15 colon
HT29 colon = system: HT29 colon
SNB-75 CNS = system: SNB-75 CNS
SNB-19 CNS = system: SNB-19 CNS
U251 CNS = system: U251 CNS
PC-3 prostate = system: PC-3 prostate
SK-MEL-5 melanoma = system: SK-MEL-5 melanoma
UACC-62 melanoma = system: UACC-62 melanoma
LOX IMVI melanoma = system: LOX IMVI melanoma
SK-MEL-28 melanoma = system: SK-MEL-28 melanoma

Row | Structure (SMILES) | growth (HCT-15 colon) | growth (HT29 colon) | growth (SNB-75 CNS) | growth (SNB-19 CNS) | growth (U251 CNS) | growth (PC-3 prostate) | growth (SK-MEL-5 melanoma) | growth (UACC-62 melanoma) | growth (LOX IMVI melanoma) | growth (SK-MEL-28 melanoma)
1 | CCOP(=O)(OCC)OC[C@]12CCC(C)(C)CC1C1=CC[C@@H]3[C@@]4(C)CCCNC(C)(C)[C@@H]4CC[C@@]3(C)[C@]1(C)CC2 (stereo not given in full) | 44.3% (inactive) | 42% (inactive) | 93.6% (inactive) | 87% (inactive) | 56.3% (inactive) | 51.3% (inactive) | 80.7% (inactive) | 90.5% (inactive) | 25.3% (inactive) | 101% (inactive)
2 | CS(=O)(=O)c1ccc(/C(=N/N=C(N)N)c2ccc(Cl)cc2)cc1 | 81.6% (inactive) | 92.9% (inactive) | 72.8% (inactive) | 90.3% (inactive) | 92.8% (inactive) | 76.5% (inactive) | 92.2% (inactive) | 80.8% (inactive) | 79.7% (inactive) | 95.1% (inactive)
3 | CCN(CC)S(=O)(=O)c1ccc(-c2nc(C(Cl)Cl)nc3cc(C)nn23)cc1 | 1.86% (active) | 5.07% (active) | 46.7% (inactive) | 46.2% (inactive) | 8.28% (active) | 31.1% (inactive) | 78.3% (inactive) | 49.9% (inactive) | 35.6% (inactive) | 23.3% (inactive)
4 | CCCCCN1C(=O)/C(=c2\sc3n(c2=O)C2C(NN=3)N(CC)C(=O)N2CC)c2cccc(C)c21 (stereo not given) | 19.9% (inactive) | 37.9% (inactive) | 20.5% (inactive) | 53.1% (inactive) | 61% (inactive) | 40% (inactive) | 45.5% (inactive) | 35.4% (inactive) | 37.9% (inactive) | 62.4% (inactive)
5 | CCOC(=O)c1cccc(NC2=C(Cl)C(=O)c3nc(C)ccc3C2=O)c1 | 72.2% (inactive) | 116% (inactive) | 108% (inactive) | 90.8% (inactive) | 103% (inactive) | 82% (inactive) | 98.2% (inactive) | 95.8% (inactive) | 65.1% (inactive) | 103% (inactive)
6 | CCCC/C(=C\c1ccc(O)c(O)c1)C(=O)NC(Cc1ccccc1)C(=O)C(=O)NCCc1ccc(OC)cc1 (stereo not given) | 93.4% (inactive) | 105% (inactive) | 86.9% (inactive) | 91.2% (inactive) | 103% (inactive) | 94.4% (inactive) | 98.9% (inactive) | 86.6% (inactive) | 89.4% (inactive) | 102% (inactive)
7 | CC1=C(C)C(=O)C(Nc2cccc(C(=O)OC(C)(C)C)c2)=C(Cl)C1=O | 80.2% (inactive) | 98.2% (inactive) | 58.4% (inactive) | 91.5% (inactive) | 88.5% (inactive) | 76.9% (inactive) | 98.1% (inactive) | 93.4% (inactive) | 62.6% (inactive) | 104% (inactive)
8 | N#Cc1cnc2ccc(-c3cnc4n[nH]nc4c3)cc2c1N1CCc2cc(F)c(Cl)cc21 | 12.3% (inactive) | 28.1% (inactive) | -0.117% (active) | 16.4% (inactive) | 21.1% (inactive) | 20.4% (inactive) | -45% (active) | 2.13% (active) | 10.1% (inactive) | 13.4% (inactive)
9 | COc1ccc2[nH]cc(-c3nn4cc(-c5ccncc5)nc4s3)c2c1 | 37.8% (inactive) | 66.6% (inactive) | 61.7% (inactive) | 75.3% (inactive) | 67.9% (inactive) | 45.7% (inactive) | 67.4% (inactive) | 63.8% (inactive) | 57.8% (inactive) | 112% (inactive)
10 | CN1CCN(c2ccc(Nc3nc(NCCNC(=O)c4ccccc4)c4sccc4n3)cc2)CC1 | 20.7% (inactive) | 4.23% (active) | 81% (inactive) | 88.4% (inactive) | 18.3% (inactive) | 61.8% (inactive) | 21.3% (inactive) | 53% (inactive) | 5.15% (active) | 59.5% (inactive)
11 | Nc1ccc(Nc2ncnc3sc4c(c23)CCN(Cc2ccccc2)C4)cc1 | 100% (inactive) | 101% (inactive) | 88.7% (inactive) | 97.2% (inactive) | 102% (inactive) | 89.1% (inactive) | 96.6% (inactive) | 87.8% (inactive) | 101% (inactive) | 102% (inactive)
12 | COC(=O)CNC(=O)c1cccc(-c2cc(=O)c3c(OC)c(OC)c(OC)cc3o2)c1 | 96% (inactive) | 110% (inactive) | 99.5% (inactive) | 92.6% (inactive) | 106% (inactive) | 95.6% (inactive) | 98.6% (inactive) | 90.2% (inactive) | 97.5% (inactive) | 106% (inactive)
13 | N#Cc1cccc(-c2cc(-c3ccc4c(c3)OCCO4)[nH]n2)c1 | 23.2% (inactive) | 11.2% (inactive) | 10.6% (inactive) | 36.6% (inactive) | 30.2% (inactive) | 39.7% (inactive) | 12.1% (inactive) | 41.7% (inactive) | 46% (inactive) | 55.9% (inactive)
14 | Fc1ccc2nc(-c3cnn4cccnc34)sc2c1 | 76.9% (inactive) | 97.9% (inactive) | 68.5% (inactive) | 82.1% (inactive) | 75.8% (inactive) | 84.3% (inactive) | 90% (inactive) | 75.4% (inactive) | 92.9% (inactive) | 117% (inactive)
15 | N#C/C(=C\c1ccc(-c2ccc(Cl)c(Cl)c2)o1)C(=O)Nc1ncc(Cc2ccc(Cl)cc2)s1 | 13.5% (inactive) | 27.9% (inactive) | 7.13% (active) | 37.8% (inactive) | 3.74% (active) | 36.7% (inactive) | 80.4% (inactive) | 48.6% (inactive) | -79.8% (active) | 18.2% (inactive)
16 | CN1CCN(c2ccc(Nc3nc(NCCCNS(=O)(=O)c4cccc5ccccc45)c4sccc4n3)cc2)CC1 | -32.8% (active) | -62.1% (active) | -36.9% (active) | 35.7% (inactive) | -74.4% (active) | 29.1% (inactive) | -95.3% (active) | -61% (active) | -85.2% (active) | -80.9% (active)
17 | CCCCCCCCCC(=O)NC(C)(C)C(=O)N1CCC[C@H]1C(=O)N[C@@H](CC(C)C)C(=O)N[C@@](C)(CC)C(=O)N[C@@H](CCC(N)=O)C(=O)N[C@H](CCC(N)=O)C(=O)NC(C)(C)C(=O)NC(C)(C)C(=O)N[C@@H](CCC(N)=O)C(=O)N[C@H](CC(C)C)C(=O)N[C@H](CO)CC(C)C | -79.6% (active) and 23.1% (inactive) | -51.5% (active) and -46.3% (active) | -66.3% (active) and -94% (active) | -96.3% (active) and -99% (active) | -92% (active) and -81.5% (active) | -94.1% (active) and -55.4% (active) | -96.7% (active) and -93.7% (active) | -96.7% (active) and -91.7% (active) | -91.5% (active) and -88.4% (active) | -97.9% (active) and -99.9% (active)
18 | CCOC(=O)c1c(NC(=O)c2ccc(C(F)(F)F)cc2)sc2c(CN3CCN(C)CC3)c(O)ccc12 | -72.9% (active) | -52.1% (active) | 63.8% (inactive) | -27.3% (active) | -88% (active) | -79% (active) | 64.4% (inactive) | 28.8% (inactive) | -93.1% (active) | -82.3% (active)
19 | Nn1c(=O)n(-c2cccc(C(F)(F)F)c2)c(=O)c2cc(-c3ccc(F)cc3F)ccc21 | 10.6% (inactive) | 60.8% (inactive) | -16.5% (active) | 9.55% (active) | 5.07% (active) | -3.92% (active) | -51.6% (active) | 1.73% (active) | 0.654% (active) | 28% (inactive)
20 | O=C(CCCCCCNC(=O)c1csc(Br)n1)NO | 60.5% (inactive) | 17.2% (inactive) | 19.4% (inactive) | 59.7% (inactive) | 49.3% (inactive) | 47.4% (inactive) | 17.7% (inactive) | 14.4% (inactive) | 13.8% (inactive) | 29.3% (inactive)
21 | O=C(N/N=C/c1cc2ccccc2nc1Cl)c1cc(-c2nc3ccccc3[nH]2)nc2ccccc12 | 82.9% (inactive) | 90.3% (inactive) | 83.2% (inactive) | 95.3% (inactive) | 92.2% (inactive) | 81.6% (inactive) | 81.9% (inactive) | 75.1% (inactive) | 88.9% (inactive) | 99.2% (inactive)
